The record followed here is the supplement of paper PMC9492666.

Each structure is given as a SMILES string.
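Note: breast cancer cell viability read out with the CCK-8 kit after co-treatment of each compound with the ferroptosis inducer RSL3.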

This test concerns MDA-MB-231. Description: relative cell viability, compound + RSL3, vs DMSO (fraction of DMSO control); higher = less growth inhibition. The following applies: 72 h.
Take `COc1ccc(CN2CCC(c3ccc4nc(C(=O)N5CCN(Cc6ccc(C(F)(F)F)cc6)CC5)[nH]c4c3)CC2)cn1` + COC(=O)c1ccc([C@H]2c3[nH]c4ccccc4c3C[C@H](C(=O)OC)N2C(=O)CCl)cc1 [RSL3]: the relative cell viability stood at 0.562.

For `O=C(OC(C(F)(F)F)C(F)(F)F)N1CCN(Cc2ccc(C(F)(F)F)cc2N2CCCC2)CC1` + COC(=O)c1ccc([C@H]2c3[nH]c4ccccc4c3C[C@H](C(=O)OC)N2C(=O)CCl)cc1 [RSL3], the relative cell viability is 0.613. With `CC(C)(Oc1ccc(Cl)cc1)C(=O)O` [Clofibric acid] + COC(=O)c1ccc([C@H]2c3[nH]c4ccccc4c3C[C@H](C(=O)OC)N2C(=O)CCl)cc1 [RSL3] the figure was 0.603. For the compound `CCc1c(-c2ccccc2)c(-c2ccccc2)nn1-c1ccccc1-c1cccc(OCC(=O)O)c1` + COC(=O)c1ccc([C@H]2c3[nH]c4ccccc4c3C[C@H](C(=O)OC)N2C(=O)CCl)cc1 [RSL3], the relative cell viability was determined as 0.741. Turning to `COc1ccc(C(=O)/C=C/c2ccccc2)cc1` [4'-Methoxychalcone] + COC(=O)c1ccc([C@H]2c3[nH]c4ccccc4c3C[C@H](C(=O)OC)N2C(=O)CCl)cc1 [RSL3], the relative cell viability was determined as 0.582. As to `O=S(=O)(c1ccccc1)N(CC(F)(F)F)c1ccc(C(O)(C(F)(F)F)C(F)(F)F)cc1` + COC(=O)c1ccc([C@H]2c3[nH]c4ccccc4c3C[C@H](C(=O)OC)N2C(=O)CCl)cc1 [RSL3], the relative cell viability turned out to be 0.638. With `CC1(C)CC[C@]2(C(=O)O[C@@H]3O[C@H](CO)[C@@H](O)[C@H](O)[C@H]3O)CC[C@]3(C)C(=CC[C@@H]4[C@@]5(C)CC[C@H](O[C@@H]6O[C@H](C(=O)O)[C@@H](O)[C@H](O)[C@H]6O[C@@H]6O[C@H](CO)[C@@H](O)[C@H](O)[C@H]6O)C(C)(C)[C@@H]5CC[C@]43C)[C@@H]2C1` [Ginsenoside Ro] + COC(=O)c1ccc([C@H]2c3[nH]c4ccccc4c3C[C@H](C(=O)OC)N2C(=O)CCl)cc1 [RSL3] the figure was 0.478.
